These results are taken from PubChem BioAssay (NCATS).

Where “and” joins values, the source holds several entries; their conditions need not be identical. Equal values may be shown once. Records with an inconclusive call do not appear. More than one record can exist for a structure, and the calls need not agree. Values without a mark were called inactive. Calls of active or inactive are those of the source. Calls follow the shape of the dose curve; as a rule, active = well fitted inhibition curve with a large enough effect; inconclusive = small, poorly fitted or top-dose-only effect; inactive = flat fitted curve, though single readings scatter.
% is scaled to controls: 0 for no effect and ±100 for the full control effect; potency is read from the fitted curve at half-maximal effect.

The first experiment deals with HEK293. Description: Cytotoxic Profiling of Annotated Libraries Using Quantitative High-Throughput Screening (AID 1296008). Also: nearly all actives have a fitted effect of over 60% in size. To be noted: Five cell lines viability, CellTiter-Glo ATP luminescence, 48-72 h; max response: stronger effect = lower value. The method, boiled down: (§1)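 Cells exposed to compounds for 48 or 72 hr at 37 degrees Celsius. Viability read as ATP-coupled luminescence with CellTiter-Glo after 10 min at room temperature.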
A general note: In ATP-based viability assays light output follows the ATP content of the culture.
As for `COc1nccc(-c2c(-c3ccc(F)cc3)ncn2C2CCC(O)CC2)n1` (stereo unspecified), the max response is -17.3% and the compound was called inactive.

Take `CNc1nc(Nc2ccc(C(=O)N3CCOCC3)cc2OC)ncc1Cl`: the max response is 3.56% and -22.4%.

`O=C1C(c2c(O)[nH]c3ccccc23)=Nc2ccccc21`: the max response is -1.42%.

With `COc1cc(Nc2nc3ccccc3nc2NS(=O)(=O)c2ccc(NC(=O)c3ccc(C)c(OC)c3)cc2)cc(OC)c1`, the compound was classed as inactive.

In the case of `COc1ccc(-c2ccc3ncc4c(c3c2)n(-c2ccc(N3CCNCC3)c(C(F)(F)F)c2)c(=O)n4C)cn1`, the Potency is 9.2 nM (active) and the max response was -112%.

As to `NS(=O)(=O)c1cc(Cl)c(Cl)c(S(N)(=O)=O)c1`, the max response is 0.982% and the result was inactive.

For `CN1C(=O)C(Cc2c[nH]c3ccccc23)NC1=S` (stereo unspecified), the max response was 1.8% and the result was inactive.

As for `CN1c2ccccc2C(=O)N2CCc3c([nH]c4ccccc34)C21` (stereo unspecified), the Potency was 1640 nM (active) and the max response was -2.28%.

For `CNC(=O)c1c(-c2ccc(F)cc2)oc2cc(N(CCO)S(C)(=O)=O)c(C3CC3)cc12`, the result was inactive.

Consider `CC1CCN(c2cc(N3CCN(C)CC3)ccc2NC(=O)c2cc(C#N)c[nH]2)CC1`, for which the max response is 0.425%.

Consider `COc1ccnc(CS(=O)c2nc3ccc(OC(F)F)cc3[nH]2)c1OC` (stereo unspecified), for which the compound was called inactive.

With `CCOC(=O)[C@H](CCc1ccccc1)N[C@@H](C)C(=O)N1CCCC1C(=O)O` (stereo partly specified), the outcome was inactive.

As for `O=C(CO)N1CCC(c2[nH]nc(-c3ccc(Cl)cc3)c2-c2ccncn2)CC1`, the max response was -13.1% and -1.15%.

On to `CC(C)(OCc1nn(Cc2ccccc2)c2ccccc12)C(=O)O`, for which the max response was 0.564% and the result was inactive.

On to `Nc1ccc(-c2ccc3ncc4ccc(=O)n(-c5cccc(C(F)(F)F)c5)c4c3c2)cn1`, for which the Potency was 13.2 nM (active).

Regarding `Cc1ccccc1C(C(=O)NC1CCCCC1)N(C(=O)CNc1ccc(C#N)cc1)c1cccc(F)c1` (stereo unspecified), the max response is -1.85% and the compound was called inactive.

Consider `O=c1cc(-c2ccc(O)c(O)c2)oc2cc(O)cc(O)c12`, for which the call was inactive.

With `COc1nc(C)cnc1NS(=O)(=O)c1cccnc1-c1ccc(-c2nnco2)cc1`, the outcome was inactive.

With `O=C(c1ccc(C(=O)N2CCC(N3CCCC3)CC2)c(Nc2ccccc2)c1)N1CCC(N2CCCC2)CC1`, the max response was -1.83% and -8.97%.

Regarding `CC(C)CNc1ccnc(NCc2csc(-c3ccccc3)n2)n1`, the Potency was 5.26 µM (active) and 1.64 µM (active).

For the compound `Clc1ccc(C2(c3ccc(-c4cn[nH]c4)cc3)CCNCC2)cc1`, the Potency was 5.26 µM (active) and 10.3 µM (active).

Take `CC1=C(C(=O)Nc2cc3cn[nH]c3cc2F)C(c2ccc(C(F)(F)F)cc2)CC(=O)N1` (stereo unspecified): the call was inactive.

In the case of `CC(=O)N1CCN(c2ccc(OCc3nn(C)c(C)c3-c3cccc4c(CCCOc5cc(C)c(Cl)c(C)c5)c(C(=O)O)n(Cc5cccnc5)c34)cc2)CC1`, the outcome was “inactive; activator”.

`Cn1c(=O)c(-c2c(Cl)cccc2Cl)cc2cnc(Nc3cccc(C(=O)O)c3)nc21`: the Potency is 2310 nM (active) and the max response is -22.7%.

For the compound `CCN1C[C@H](C)n2c(c(O)c3c(=O)n(Cc4ccc(F)c(Cl)c4)nc(C(=O)NC)c32)C1=O`, the max response was 1.12% and the result was inactive.

Regarding `COc1ccc(CCC(=O)Nc2nc3ccc(Cl)cc3s2)cc1OC`, the max response was -26%.

`Cc1cc2c(cc1C1(c3ccc(C(=O)O)cn3)CC1)C(C)(C)CCC2(C)C`: the max response is -8.08%.

On to `COc1cc2ncnc(Nc3cc(Br)c(O)c(Br)c3)c2cc1OC`, for which the max response is 0.846% and the compound was called inactive.

For the compound `O=C(O)CCNc1cc(N2CCc3ccccc3CC2)nc(-c2ccccn2)n1`, the max response was 1.95% and -5.12%; the outcome was inactive.

Consider `CN1CCC(COc2cnc(-c3cccc(Cn4nc(-c5cccc(C#N)c5)ccc4=O)c3)nc2)CC1`, for which the compound was classed as inactive.

Take `C[C@@]1(c2cc(-c3cncnc3)c(F)cc2F)CCSC(N)=N1`: the max response was 1.85% and -22.9%.

Consider `C[C@H](c1ccc(F)cc1CCCC(=O)O)N(c1cc(F)ccc1F)S(=O)(=O)c1ccc(Cl)cc1`, for which the max response was -10.5% and the call was inactive.

As for `COc1ccc(-c2cc(=O)c3c(O)cc(O[C@@H]4O[C@H](CO[C@@H]5O[C@@H](C)[C@H](O)[C@@H](O)[C@@H]5O)[C@@H](O)[C@H](O)[C@@H]4O)cc3o2)cc1O`, the call was inactive.

Consider `NC(=O)c1ccc(N(C(N)=O)c2c(F)cccc2F)nc1-c1ccc(F)cc1F`, for which the max response is -4.84% and -3.96%.

The test system of a further experiment is HaCat. The experiment is described as above. To be noted: Five cell lines viability, CellTiter-Glo ATP luminescence, 48-72 h; max response: stronger effect = lower value. The method, boiled down:
as §1
For `COc1nccc(-c2c(-c3ccc(F)cc3)ncn2C2CCC(O)CC2)n1` (stereo unspecified), the max response was -10.4% and the compound was classed as inactive.

On to `CNc1nc(Nc2ccc(C(=O)N3CCOCC3)cc2OC)ncc1Cl`, for which the compound was classed as inactive.

As for `O=C1C(c2c(O)[nH]c3ccccc23)=Nc2ccccc21`, the compound was classed as inactive.

As to `COc1cc(Nc2nc3ccccc3nc2NS(=O)(=O)c2ccc(NC(=O)c3ccc(C)c(OC)c3)cc2)cc(OC)c1`, the max response is -23.6% and -15%.

Turning to `COc1ccc(-c2ccc3ncc4c(c3c2)n(-c2ccc(N3CCNCC3)c(C(F)(F)F)c2)c(=O)n4C)cn1`, the Potency was 3.7 nM (active) and 58 nM (active).

Turning to `NS(=O)(=O)c1cc(Cl)c(Cl)c(S(N)(=O)=O)c1`, the max response was -2.36% and the compound was called inactive.

As for `CN1C(=O)C(Cc2c[nH]c3ccccc23)NC1=S` (stereo unspecified), the result was inactive.

On to `CN1c2ccccc2C(=O)N2CCc3c([nH]c4ccccc34)C21` (stereo unspecified), for which the max response was -3.12%.

In the case of `CC1CCN(c2cc(N3CCN(C)CC3)ccc2NC(=O)c2cc(C#N)c[nH]2)CC1`, the max response is 2.9% and the compound was called inactive.

As for `COc1ccnc(CS(=O)c2nc3ccc(OC(F)F)cc3[nH]2)c1OC` (stereo unspecified), the max response was -12.5% and the compound was classed as inactive.

On to `c1cc(OCCN2CCCCC2)cc(-c2n[nH]c3ccc(-c4ncn[nH]4)cc23)c1`, for which the result was inactive.

In the case of `CCOC(=O)[C@H](CCc1ccccc1)N[C@@H](C)C(=O)N1CCCC1C(=O)O` (stereo partly specified), the call was inactive.

For `O=C(CO)N1CCC(c2[nH]nc(-c3ccc(Cl)cc3)c2-c2ccncn2)CC1`, the max response was -4.95%.

On to `Cc1ccccc1-n1c(Cn2nc(-c3cccc(O)c3)c3c(N)ncnc32)nc2cccc(C)c2c1=O`, for which the call was inactive.

As for `CC(C)(OCc1nn(Cc2ccccc2)c2ccccc12)C(=O)O`, the max response is 3.78% and the call was inactive.

As to `Nc1ccc(-c2ccc3ncc4ccc(=O)n(-c5cccc(C(F)(F)F)c5)c4c3c2)cn1`, the Potency is 2.64 µM (active) and 2.91 µM (active).

For the compound `Cc1ccccc1C(C(=O)NC1CCCCC1)N(C(=O)CNc1ccc(C#N)cc1)c1cccc(F)c1` (stereo unspecified), the max response was -5.11% and the compound was classed as inactive.

As to `O=c1cc(-c2ccc(O)c(O)c2)oc2cc(O)cc(O)c12`, the outcome was inactive.

Turning to `COc1nc(C)cnc1NS(=O)(=O)c1cccnc1-c1ccc(-c2nnco2)cc1`, the max response is 3.49% and the call was inactive.

As to `O=C(c1ccc(C(=O)N2CCC(N3CCCC3)CC2)c(Nc2ccccc2)c1)N1CCC(N2CCCC2)CC1`, the compound was classed as inactive.

For the compound `CC(C)CNc1ccnc(NCc2csc(-c3ccccc3)n2)n1`, the Potency is 16.4 µM (active) and the max response was -4.23%.

For the compound `Clc1ccc(C2(c3ccc(-c4cn[nH]c4)cc3)CCNCC2)cc1`, the Potency is 13 µM (active) and the call was inactive.

On to `CC1=C(C(=O)Nc2cc3cn[nH]c3cc2F)C(c2ccc(C(F)(F)F)cc2)CC(=O)N1` (stereo unspecified), for which the max response was 3.22% and the compound was called inactive.

As to `CC(=O)N1CCN(c2ccc(OCc3nn(C)c(C)c3-c3cccc4c(CCCOc5cc(C)c(Cl)c(C)c5)c(C(=O)O)n(Cc5cccnc5)c34)cc2)CC1`, the call was inactive.

Regarding `c1ccc(CNc2nc(N3CCOc4ccccc43)nc3c2CCCC3)cc1`, the max response is -18.6% and -15.3%.

As for `Cn1c(=O)c(-c2c(Cl)cccc2Cl)cc2cnc(Nc3cccc(C(=O)O)c3)nc21`, the result was inactive.

`CCN1C[C@H](C)n2c(c(O)c3c(=O)n(Cc4ccc(F)c(Cl)c4)nc(C(=O)NC)c32)C1=O`: the max response is -5.77% and -3.93%.

Turning to `COc1ccc(CCC(=O)Nc2nc3ccc(Cl)cc3s2)cc1OC`, the max response was -6.83% and the result was inactive.

As for `Cc1cc2c(cc1C1(c3ccc(C(=O)O)cn3)CC1)C(C)(C)CCC2(C)C`, the max response was -17.6%.

With `COc1cc2ncnc(Nc3cc(Br)c(O)c(Br)c3)c2cc1OC`, the max response was -28.8%.

Take `O=C(O)CCNc1cc(N2CCc3ccccc3CC2)nc(-c2ccccn2)n1`: the max response is -11.8% and the compound was called inactive.

As to `CN1CCC(COc2cnc(-c3cccc(Cn4nc(-c5cccc(C#N)c5)ccc4=O)c3)nc2)CC1`, the compound was classed as inactive.

`C[C@@]1(c2cc(-c3cncnc3)c(F)cc2F)CCSC(N)=N1`: the max response is -8.12% and -24.8%.

With `C[C@H](c1ccc(F)cc1CCCC(=O)O)N(c1cc(F)ccc1F)S(=O)(=O)c1ccc(Cl)cc1`, the outcome was inactive.

As for `COc1ccc(-c2cc(=O)c3c(O)cc(O[C@@H]4O[C@H](CO[C@@H]5O[C@@H](C)[C@H](O)[C@@H](O)[C@@H]5O)[C@@H](O)[C@H](O)[C@@H]4O)cc3o2)cc1O`, the compound was classed as inactive.

As to `COC(=O)N1CCN(Cc2cccc(NC(=O)Nc3ccc(C)nc3)c2F)CC1`, the max response is 3.64% and 2.27%.

With `Cc1cnc(-c2cc(N3CCN(C(=O)CCS(C)(=O)=O)CC3)ncc2Cl)c(C)c1`, the result was inactive.

For the compound `NC(=O)c1ccc(N(C(N)=O)c2c(F)cccc2F)nc1-c1ccc(F)cc1F`, the max response is -19.1% and -25.7%.
